HT1080NT lethal: qHTS for induction of synthetic lethality in tumor cells producing 2HG: qHTS for the HT-1080-NT fibrosarcoma cell line; Potency, µM (titrated, usually from 46.1 µM), for the others: top-dose activity, negative = less viability, most hits filed as cytotoxic; 360,000 tested, 1.6% active; HT-1080-NT fibrosarcoma viability, CellTiter-Glo ATP luminescence, 48 h;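 also: NT is the 2HG producing partner of a matched IDH1 knockdown line; 0% = DMSO-treated cells and -100% = media-only wells without cells; nearly all actives have a fitted effect of over 55% in size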
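Viability by CellTiter-Glo luminescence after 48 h compound exposure at 37C of HT-1080-NT cells (750/well, RPMI, 5% FBS). % activity scaled between DMSO wells and medium-only wells, then curve-fitted and categorized by curve class.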
S2 tox: Viability Counterscreen for Primary qHTS for Inhibitors of ATXN expression | S2 cells (HEK-293 line with an ATXN2-luciferase reporter) viability, CellTiter-Fluor protease fluorescence, 24 h | Potency, µM (top dose mostly 56.7 µM), hits mostly cytotoxic | 400,000 tested, 0.49% active; also: nearly all actives have a fitted effect of over 40% in size
ATXN2 expr inh: Primary qHTS for Inhibitors of ATXN expression; HEK-293 ATXN2-luciferase reporter, luminescence, 24 h; 360,000 tested, 0.72% active; Potency, µM (titrated, usually from 57 µM), inactives show top-dose activity change, negative = inhibition, hits mostly inhibitors; also: % is scaled to controls: 0 for no effect and ±100 for the full control effect; nearly all actives have a fitted effect of over 55% in size
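ATXN2-luciferase reporter cells (luciferase flanked by upstream and downstream ATXN2 gene portions) were treated 24 h at 37 °C with compounds at up to 57 uM. SteadyGlo luminescence gave expression; GF-AFC fluorescence gave viability.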
HT1080 IDH1KD tx: qHTS for induction of synthetic lethality in tumor cells producing 2HG: qHTS for the HT-1080-IDH1KD cell line; HT-1080 IDH1 knockdown viability, ATP luminescence, 48 h; Potency, µM (titrated, usually from 46.1 µM), without a hit: top-dose activity, negative = toxicity, hits mostly cytotoxic; 360,000 tested, 2% active; AID 686971, 2013;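 also: 0% = DMSO wells and -100% = cell-free medium wells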
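Viability of IDH1-knockdown HT-1080 fibrosarcoma cells was assessed by CellTiter-Glo after 48 h at 37 °C with titrated compound; concentration-effect curves were classified by fit quality and response size.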
HepG2 tox: qHTS for Inhibitors of TGF-b: Cytotox Counterscreen; HepG2 CAGA-GFP viability, ATP luminescence, 18 h; Potency, µM (titrated, usually from 46.1 µM), without a hit: at the top dose activity change, negative = cytotoxicity, actives largely listed as cytotoxic; 410,000 tested, 0.76% active; AID 588856, 2011
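HepG2 CAGA-GFP cells (1000/well, DMEM with 1% FBS) received compound, then TGF-beta at 500 pg/mL final, and were incubated 18 hours at 37 degrees C. Viability was read by CellTiter-Glo luminescence. Media-only wells were set as complete cell-killing and DMSO as no toxicity.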
TGFb inhibitor: qHTS for Inhibitors of TGF-b | HepG2 CAGA-GFP TGF-b/SMAD3 reporter, GFP fluorescence, 18 h; TGF-beta stimulated, 500 pg/mL final | Potency, µM (top dose mostly 46.1 µM), inactives show at the top dose activity, negative = inhibition, most hits filed as inhibitors | 410,000 tested, 1.2% active | AID 588855, 2011; also: % is scaled to controls: 0 for no effect and ±100 for the full control effect; nearly all actives have a fitted effect of over 65% in size
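Per well, imaged GFP fluorescence of HEPG2 CAGA-GFP cells gives the signal; cells get compound, then TGF-beta (500 pg/mL final), 18 h at 37 degrees C; %Activity versus -TGF-beta and +DMSO controls.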
Numbers without * were called inactive; i = inactive; ? = inconclusive; nt = no result given; [ ] = another dose, or the depositor's remark. This is a sample that favours compounds with a hit; in the whole collection about 3.8% have one here. Calls follow the shape of the dose curve; as a rule, active = well fitted curve in the direction sought with a large enough effect; inconclusive = small, poorly fitted or top-dose-only effect, or another doubt; inactive = no such curve, though single readings can be large; an effect the other way counts as inactive or inconclusive. Potency is read from the fitted curve at half-maximal effect.

SMILES | HT1080NT lethal | S2 tox | ATXN2 expr inh | HT1080 IDH1KD tx | HepG2 tox | TGFb inhibitor
O=C(CN1C(=O)c2ccccc2C1=O)Nc1ccccc1 | 14% | i | nt | 3% | 6% | ?
Cc1noc(C)c1COc1ccc(C(=O)NNC(=O)c2ccccc2)cc1 | ? | i | -3% | 15µM* | -5% | -8%
O=C(C=Cc1ccccn1)c1ccccc1O | 0% | nt | ? | -15% | -42% | ?
CO[C@H]1[C@H](NC(=O)c2ccncc2)c2ccccc2C12CCN(C(=O)c1ccoc1)CC2 | nt | i | nt | nt | nt | nt
COc1ccccc1CNC(=O)c1ccc(CSc2nc3ccncc3n2Cc2cccc(F)c2)cc1 | nt | i | -5% | nt | -23% | ?
COc1cc(/C=C2/SC(=Nc3ccc(O)cc3)NC2=O)ccc1O | 0.65µM* | ? | -4% | 1.2µM* | -14% | -13%
O=C(c1c2c(nc3ccccc13)C(=O)N(C1CCCCC1)C2)N1CCN(c2ccc(F)cc2)CC1 | nt | nt | nt | nt | 0% | 8%
COc1ccc(NCc2nnc(SCC(=O)c3ccc(OC)cc3)o2)cc1 | -1% | i | 3% | ? | -35% | 21%
CCCCCCCCCCCCCC(=O)OC(C)C | nt | i | 15% | nt | nt | nt
COc1ccc(CCCNC(=O)C2Cc3c(-c4ccc(NC(C)=O)cc4)ccnc3O2)cc1 (configuration not stated) | ? | i | -17% | 16µM* | -25% | 15%
Cc1cccc(N2CCN(S(=O)(=O)c3ccc4c(c3)NC(=O)C(C)S4)CC2)c1C (configuration not stated) | ? | i | -24% | ? | 0% | 16µM*
Cn1c(Cl)cnc1C1CC(=O)c2cc(Cl)ccc2O1 (configuration not stated) | ? | nt | ? | 9.2µM* | -57% | ?
C[C@@H]1CN([C@H](C)CO)C(=O)c2cc(NS(=O)(=O)c3ccc(F)cc3)ccc2O[C@@H]1CN(C)Cc1ccc(Cl)c(Cl)c1 | 23µM* | ? | ? | ? | -100% | 11µM*
COc1ccc(-c2cc(NC=O)c3ncc(-c4cccc(OC)c4)n3c2)cc1 | ? | i | ? | 9.2µM* | 3% | ?
CC(=O)N(Cc1c(C)nn(-c2ccccc2)c1Cl)c1ccc(Cl)cc1 | -1% | i | -13% | -10% | -45% | 2%
CCCCn1c(SCC(=O)Nc2ccc(NC(C)=O)cc2)nc2ccccc2c1=O | -15% | i | -13% | -4% | -25% | -7%
CCN(CC)c1ccc(NC(=O)C2CCN(S(=O)(=O)c3c(C)noc3/C=C/c3ccccc3F)CC2)c(C)c1 | nt | nt | nt | nt | -15% | -11%
Cc1ccc2c(C(=O)CNC3=NCCS3)c(C)[nH]c2c1 | nt | nt | nt | nt | -14% | 0%
COc1ccc(NC(=O)Cc2ccc(Cl)c(Cl)c2)cn1 | -4% | i | nt | -2% | -11% | -14%
Clc1ccc2c(c1)-c1ccccc1C1=NCCN12 | ? | ? | nt | 18µM* | -3% | ?
Cc1cc(C)c2oc(-c3cccc(NC(=O)COc4ccc(Cl)cc4C)c3C)nc2c1 | nt | nt | nt | nt | 4% | -4%
CCCN1C(=O)c2[nH]nc(-c3ccccc3O)c2C1c1ccc(OCc2ccccc2)c(OC)c1 (configuration not stated) | nt | nt | nt | nt | -42% | 13µM*
N=c1n(CCN2CCCCC2)c2ccccc2n1CC(=O)c1cccc([N+](=O)[O-])c1 | 0% | ? | ? | -2% | 13µM* | ?
O=C1NC(=O)/C(=C/c2cccc3ccccc23)S1 | -10% | i | 31% | -9% | -19% | -10%

Screening data deposited in PubChem by National Center for Advancing Translational Sciences (NCATS).
